Sa ugtP lethal: growth inhibition of ugtP-null S. aureus, primary screen, RN4220 ugtP deletion, OD600; 16 h; growth inhibition, % (test concentration not listed); 330,000 tested, 0.54% active; in the data active = growth inhibition above about 68%;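 note: plate controls were untreated wells for no effect and antibiotic for full effect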
Sa RN4220 lethal: growth inhibition of S. aureus RN4220, primary screen, OD600; 330,000 tested, 0.33% active; inhibition, % (no concentration beside the values); 16 h; AID 1259311, 2017; in the data active = inhibition above about 85%;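 note: plate controls were untreated cells for no effect and reference antibiotic for full effect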
BJeLR viability: MLPCN primary cell-based screen for lethality selective to Ras in HRASV12 cells; 300,000 tested, 0.17% active; BJeLR (HRASV12) viability, CellTiter-Glo ATP luminescence, 48 h; inhibition, % (no concentration beside the values); AID 1554, 2009; in the data active = inhibition above about 50%
PrPC surface inh: inhibitors of human cell surface prion protein PrPC, primary screen, cell-based, TR-FRET; Major prion protein (Homo sapiens), P04156; AID 720596, 2013; 370,000 tested, 0.43% active; TR-FRET read-out; inhibition, % at 13.8 µM; in the data active = inhibition above about 24%; note: 0% = median of the test wells and 100% = reference compound wells
* marks the source's active call; other numbers are inactive results; . = no result given. Hits are enriched below; roughly 0.95% of the tested compounds scored in any of these assays.

SMILES	Sa ugtP lethal	Sa RN4220 lethal	BJeLR viability	PrPC surface inh
O=C(Nc1nnc(-c2ccccc2)s1)c1ccccc1O	94*	91*	11	2
CNC(=S)NN=C(C)c1ccc2c(c1)OCCO2	-4	5	.	.
CCN1C(=O)N(S(=O)(=O)C(F)(F)F)C(c2ccccc2)C(C(=O)OC)=C1C (configuration not stated)	6	7	.	.
O=C1NCCc2cc3c(cc21)OCO3	2	4	-5	-5
CCC(=NNS(C)(=O)=O)c1ccccc1	3	2	.	.
NC(N)=NS(=O)(=O)c1ccc(NC(=S)NC(=O)/C=C/c2cccs2)cc1	85*	3	-8	11
Cc1ccc2[nH]c3c(c2c1)CCCC3NC(=O)CCl (configuration not stated)	.	.	60*	.
Cc1ccc(C(c2cc(Cl)c3cccnc3c2O)N2CCN(C)CC2)cc1 (configuration not stated)	.	.	4	.
CCC(C(=O)NC1C(=O)N2C(C(=O)O)=C(CSc3nnc(C)s3)CSC12)c1ccccc1 (configuration not stated)	100*	100*	.	5
Fc1ccc(Cl)cc1C=Nn1cnnc1SCc1ccccc1	0	6	.	.
CC1CCC(C(C)C)C(OC(=O)COC(=O)c2cccn2C)C1 (configuration not stated)	23	3	3	0
N#C/C(=C(/O)c1ccc([N+](=O)[O-])o1)c1nc2ccccc2[nH]1	22	19	-13	3
CC(C)C(NS(=O)(=O)c1ccccc1)C(=O)OCn1nnc2ccccc2c1=O (configuration not stated)	-4	5	.	.
COc1ccc(C=NNc2cc(C)nc(N3CCOCC3)n2)cc1	0	0	.	.
CCC[C@@H](CN1CCC[C@H]1CN1C(N)=NC[C@H]1CC(C)C)N1C[C@@H]([C@H](C)CC)N(CCCC2CCCC2)C1=N	101*	101*	.	-5
C(C#CCCCCCCCCC[n+]1ccccc1)#CCCCCCCCCC[n+]1ccccc1	101*	100*	52*	17
O=C(Cc1ccc(Cl)cc1)Oc1cccc2cccnc12	89*	8	.	.
CC(C)C[C@H](NC(=O)c1ccccn1)C(=O)N1CCC[C@H]1C(=O)NCc1ccccc1	.	.	.	9
CC1CCC2(CCC(=O)N2CCCOC(=O)c2ccccc2)CC1 (configuration not stated)	.	.	.	8
Cn1c(=O)c(C(=O)CSc2ccccc2)c(N)n(Cc2ccccc2)c1=O	0	2	-2	9
CCN1C(=NCCOC)NC(c2cccc(C(F)(F)F)c2)C(C(=O)OC)=C1C (configuration not stated)	-21	-2	.	.
Cc1cc(C(=O)N/N=C/c2ccc3c(c2)OCO3)c(C)o1	.	.	8	5
O=C(NCc1cc(C(F)(F)F)ccc1Cl)c1cccc2c1C(=O)c1ccc(N3CCCCC3)cc1S2(=O)=O	-1	9	.	-4
CCCCCN=Cc1c(C)[nH]n(-c2nc3ccccc3s2)c1=O	1	6	53*	6
COc1cccc(C(=O)NC(=S)Nc2ccccc2N2CCCCC2)c1	89*	-7	-4	3
SMILES	Sa ugtP lethal	Sa RN4220 lethal	BJeLR viability	PrPC surface inh
O[C@@H]1[C@@H](O)[C@H](n2c3ccc(Cl)cc3c3ccc4c5cc(Cl)ccc5[nH]c4c32)OC[C@H]1O	.	.	.	14
CCN(CC)c1ccc(C(=O)NN=Cc2ccccc2OC(F)F)cc1	0	-2	.	.
CC1CCC(C(C)C)C(OC(=O)Cn2c(-c3ccc(Br)cc3)[n+](C)c3ccccc32)C1 (configuration not stated)	100*	100*	21	-3
Cc1nn(-c2ccccc2)c(C)c1C=Nn1c(-c2ccc(Cl)cc2)n[nH]c1=S	-5	5	.	.
COc1cccc(CSc2nc3ccccc3cc2C=O)c1	98*	-6	58*	0
O=[N+]([O-])c1ccc(O)c(C=NNc2ccccn2)c1	-4	39	.	.
CCC(C)C1CN(C(CN2CCCC2CN2C(N)=NCC2Cc2ccccc2)C(C)C)C(=N)N1CCCC1CCCC1 (configuration not stated)	100*	100*	.	.
CC(=O)OCC1=C(C(=O)O)N2C(=O)C(NC(=O)c3ccc(COc4c(C)cccc4Cl)o3)C2SC1 (configuration not stated)	100*	96*	-20	-10
Nc1nc(-c2ccccc2)c(N=Nc2cccc3ccccc23)s1	97*	99*	13	-4
CCCCOC(=O)c1ccc(NC(=S)N2CCN(c3ncc4c(=O)c(C(=O)O)cn(CC)c4n3)CC2)cc1	100*	101*	1	-3
CC(C)(C)CC(=O)NC(=S)Nc1ccccc1C(F)(F)F	93*	5	-6	6
COc1ccc(-c2sc3ccc(OC)cc3c2-c2ccc(O)cc2)cc1	100*	76	.	2
Cc1cccc(NS(=O)(=O)c2ccc(NC(=O)CN(c3cc([N+](=O)[O-])ccc3C)S(C)(=O)=O)cc2)c1	.	.	69*	8
CC1NC(=O)c2cc([N+](=O)[O-])cc(I)c2OCCC(C(=O)NC(CC(=O)O)C(N)=O)NC(=O)C(CC(N)=O)NC1=O (configuration not stated)	8	8	.	.
CCCCCCc1ccc(-c2ncc(N)cn2)cc1	100*	5	-8	7
O=S(=O)(Nc1cccnc1Cl)c1ccc(-c2ccccc2)cc1	81	89*	-1	4
Cc1ccc(-c2cc(-c3ccc(C)cc3)[n+](-c3ccccc3)c(-c3ccc(C)cc3)c2)cc1	100*	101*	68*	.
CCN(CC)c1ccc(/C=C2\CCC(C=NNC(=O)c3ccc(=O)n(C)c3)=C2N2CCOCC2)cc1	14	1	.	.
CCCCCCc1cc2cc(-c3nnc(-c4ccccc4O)o3)c(=O)oc2cc1O	97*	67	23	4
O=C(CNS(=O)(=O)c1ccccc1)NN=Cc1ccc(Cl)cc1	-4	0	.	.
O=C1CCCC(=NNC(=O)c2ccc(COc3ccccc3-c3ccccc3)cc2)C1	1	-4	.	.
CCN(CC)c1ccc(/C=N/NC(=O)c2ccc3nc[nH]c3c2)c(O)c1	.	.	53*	.
O=C(O)c1cccc(-n2c(/C=C/c3ccccc3)nc3ccccc3c2=O)c1	100*	97*	-1	6
c1ccc(-c2nnc(-c3ccncc3)nc2-c2ccccc2)cc1	16	7	4	-6
CC(C)CC(=O)NC(=S)Nc1ccc(NC(=O)c2cccs2)cc1	83*	3	-3	1
SMILES	Sa ugtP lethal	Sa RN4220 lethal	BJeLR viability	PrPC surface inh
O=C(CSc1nc2ccccc2[nH]1)NN=C/C=C\c1ccccc1[N+](=O)[O-]	97*	98*	.	.
O=C(Oc1ccc(Cl)c2cccnc12)c1ccco1	5	91*	2	2
C#CCOCCOCCOCCNc1nc(N2CCN(C(=O)C(C)n3cc(CCC(=O)O)nn3)CC2)nc(N2CCN(C(=O)C(C(C)CC)n3cc(CCCCN)nn3)CC2)n1 (configuration not stated)	-1	2	.	.
O=C1C=C(c2ccc(O)cc2)CC(c2ccc3c(c2)OCO3)C1 (configuration not stated)	-12	10	.	.
C/C(=N\Nc1ncc(Cl)cc1Cl)c1ccccn1	.	.	67*	.
COc1ccc(COC(=O)c2cc([N+](=O)[O-])ccc2N2CCOCC2)cc1F	-3	2	55*	-1
CCOC(=O)c1sc(NC(=O)c2cccs2)cc1C	6	-14	26	0
CCCCOc1ccc(Cc2c(Cl)nc(SC)nc2N2CCOCC2)cc1	92*	-2	5	-2
Oc1c(Cl)cc(Cl)cc1C=Nc1ncn[nH]1	-3	7	.	.
c1ccc(-c2nc(-c3ccccn3)no2)cc1	1	3	14	-7
